TGFb inhibitor: TGF-b pathway inhibition; HepG2 CAGA-GFP TGF-b/SMAD3 reporter, GFP fluorescence, 18 h; TGF-beta stimulated, 500 pg/mL final; Potency, µM (doses to about 46.1 µM), inactives show at the highest dose activity, negative = inhibition, actives largely listed as inhibitors; 1.2% of 410,000 active; note: potency is the fitted concentration of half-maximal effect; % is set by controls: 0 for no effect and ±100 for the full control effect; nearly all actives have a fitted effect of over 65% in size
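Smad-responsive CAGA-GFP expression was quantified in HEPG2 cells exposed to compounds and 500 pg/mL final TGF-beta for 18 h at 37 degrees C; unstimulated wells defined full inhibition.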
DT40 TDP1 no CPT: qHTS for Inhibitors of human tyrosyl-DNA phosphodiesterase 1 (TDP1): qHTS in cells in absence of CPT; 15% of 420,000 active; DT40 Tdp1-/- hTDP1 cells, no CPT, ATP luminescence, 48 h; Potency, µM (series often up to 46.2 µM), inactives show at the highest dose activity change, negative = growth inhibition, most hits filed as inhibitors; note: potency is the fitted concentration of half-maximal effect; % is set by controls: 0 for no effect and ±100 for the full control effect; nearly all actives have a fitted effect of over 55% in size
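Chicken DT40 Tdp1-/- cells stably complemented with human TDP1 were seeded at 400 cells/well with DMSO in place of 20 nM camptothecin. After compound pinning, cells grew at least 48 hr at 37 °C; viability read by CellTiter-Glo luminescence.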
IL-1B inflam inh: blocks inflammasome-driven IL-1 beta release | AID 743279 | activity change, % at 57.5 µM | 4.7% of 360,000 active | THP-1 LPS/ATP IL-1B secretion, AlphaLISA, 16 h; hits give low values; in the data active = activity change below about -50%; inconclusive = mostly about -30% to -49%; note: % is set by controls: 0 for no effect and ±100 for the full control effect
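THP-1 cells pretreated 1 hr with compounds (up to 57.5 uM final), then stimulated with LPS (250 ng/mL final) plus ATP (1.25 mM final); secreted IL-1B measured by AlphaLISA after 16 hr, decreased signal indicating inhibition.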
DT40 TDP1 CPT: growth inhibition of DT40 Tdp1-/-;hTDP1 cells with camptothecin (screen for TDP1 inhibitors); Potency, µM (highest dose often 46.2 µM), for the others: at the top dose activity change, negative = growth inhibition, most hits filed as inhibitors; 12% of 420,000 active; chicken DT40 Tdp1-/-;hTDP1 cells + 20 nM CPT, ATP luminescence, 48 h; note: potency is the fitted concentration of half-maximal effect; % is set by controls: 0 for no effect and ±100 for the full control effect; nearly all actives have a fitted effect of over 55% in size
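Cell growth measured by CellTiter-Glo luminescence after a minimum 48 h, 37 C compound exposure with 20 nM CPT in Tdp1-knockout DT40 cells stably expressing hTDP1, seeded 400/well; qHTS titration format.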
HepG2 viability: counter-screen for TGF-b inhibitors: cytotoxicity in HepG2 cells; HepG2 CAGA-GFP viability, ATP luminescence, 18 h; Potency, µM (series often up to 46.1 µM), for the others: at the top dose activity change, negative = cytotoxicity, most hits filed as cytotoxic; 0.76% of 410,000 active; AID 588856; note: potency is the fitted concentration of half-maximal effect
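HepG2 CAGA-GFP cells (1000/well, DMEM with 1% FBS) received compound, then TGF-beta at 500 pg/mL final, and were incubated 18 hours at 37 degrees C. Viability was read by CellTiter-Glo luminescence. Media-only wells were set as complete cell-killing and DMSO as no toxicity.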
ASM inhibitor: inhibitors of human secretory acid sphingomyelinase; 0.006% of 340,000 active; AID 504937; P17405; placental ASM, HMU-PC fluorogenic substrate, 60 min; Potency, µM (titrated, usually from 57.5 µM), for the others: top-dose activity change, negative = inhibition, actives largely listed as inhibitors; note: potency is the fitted concentration of half-maximal effect
Target sequence (P17405 47-631 limits assumed): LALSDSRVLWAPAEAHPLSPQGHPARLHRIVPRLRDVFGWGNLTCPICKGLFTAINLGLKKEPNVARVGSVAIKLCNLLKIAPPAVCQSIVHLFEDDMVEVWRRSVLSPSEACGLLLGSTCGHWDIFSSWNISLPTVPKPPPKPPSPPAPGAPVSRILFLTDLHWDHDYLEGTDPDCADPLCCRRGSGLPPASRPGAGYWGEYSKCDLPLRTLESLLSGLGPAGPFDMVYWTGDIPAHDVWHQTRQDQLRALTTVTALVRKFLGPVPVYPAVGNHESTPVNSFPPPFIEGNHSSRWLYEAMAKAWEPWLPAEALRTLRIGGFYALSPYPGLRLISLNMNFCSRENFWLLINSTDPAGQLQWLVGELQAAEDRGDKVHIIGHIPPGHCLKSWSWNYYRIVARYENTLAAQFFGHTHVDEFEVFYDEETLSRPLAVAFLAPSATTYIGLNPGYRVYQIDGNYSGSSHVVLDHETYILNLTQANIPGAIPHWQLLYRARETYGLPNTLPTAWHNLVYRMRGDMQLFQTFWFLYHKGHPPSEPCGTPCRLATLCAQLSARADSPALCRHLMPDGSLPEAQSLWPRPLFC
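Human placenta-derived ASM enzyme was preincubated with compound for 10 minutes at room temperature, then given fluorogenic substrate HMU-PC0 (9 uM final) for 60 minutes at 37 °C; a pH 10 stop preceded fluorescence reading at Ex 386/Em 447 nm.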
Starred values were filed as active, the others as inactive; u = inconclusive; x = no result shown; ! = not confirmed by another sample. Sampled rows, rich in hits. Any-hit rate of the full collection: about 19%. Unless noted, calls come from the whole dose curve; as a rule, active = well fitted curve in the direction sought with a large enough effect; inconclusive = small, poorly fitted or top-dose-only effect, or another doubt; inactive = no such curve, though single readings can be large; an effect the other way counts as inactive or inconclusive.

SMILES	TGFb inhibitor	DT40 TDP1 no CPT	IL-1B inflam inh	DT40 TDP1 CPT	HepG2 viability	ASM inhibitor
COc1cc(C(=O)N2CCCCC2)ccc1OCC(=O)Nc1ccc(F)cc1	-25%	u	31	u	-2%	1%
O=[N+]([O-])c1cc([N+](=O)[O-])c2cccnc2c1Oc1ccccc1O	-4%	1.8µM*	26	2.6µM*	3%	-4%
CC1CCC2C(=O)N(c3ccc(Cc4ccncc4)cc3)C(=O)C2C1 (stereo not given)	u	10µM*	0	5.8µM*	-31%	1%
O/N=C/c1ccccc1OCc1ccccc1Cl	-6%	-18%	-27	1%	-41%	-5%
COc1ccc2oc(=O)c(-c3ccccc3C(=O)N3CCOCC3)cc2c1	18%	-7%	-2	-1%	0%	58%
CCOc1ccc(-n2ccnc2SCC(=O)Nc2nc3ccc(C)cc3s2)cc1	2%	-23%	x	-1%	-4%	x
CCCCOC(=O)CSc1nc2c(c(=O)[nH]c(=O)n2C)n1C/C=C(\C)Cl	9%	16µM*	20	u	-16%	0%
CCC(=O)c1ccc(OCC(=O)OCC(=O)N2c3ccccc3NC(=O)C2(C)C)cc1	-14%	-15%	-1	-13%	2%	-1%
Cc1ccc(Cc2c(C(C)(C)C)nc3ccc(Br)cn23)cc1	-8%	u	7	u	-11%	x
O=c1c2cn[nH]c2nc(SCc2cccc(Br)c2)n1-c1ccc(Cl)cc1	-1%	u	x	u	-11%	x
O=C(c1ccc(-c2ccccc2)c(F)c1)C1CCCN(C(=O)c2cncs2)C1 (stereo not given)	1%	13µM*	u	u	-11%	-3%
COc1ccc(NC(=O)Cn2c(=O)n(Cc3ccco3)c(=O)c3sc4ccccc4c32)cc1Cl	20%	-24%	x	-3%	-8%	x
Cc1c(C(=O)N(Cc2ccc(N(C)C)cc2)CC2CCCO2)oc2ccc(Cl)cc12 (stereo not given)	u	21µM*	x	16µM*	-22%	x
O=C(Cc1ccc(F)cc1)Nc1ccc(Cl)cn1	-3%	-2%	-10	5%	-21%	-1%
COc1ccccc1N(CC(=O)N/N=C/c1ccc(OCC(=O)NCc2ccco2)cc1)S(=O)(=O)c1ccc(C)cc1	10%	13µM*	-13	u	5%	-4%
C/C(=C/c1ccccc1)C(=O)N1CCN(c2ccccc2F)CC1	9%	-10%	25	-10%	4%	-1%
CCCCN(C=O)c1c(CC)nc2c(OCc3ccc(Cl)cc3)cccn12	u	23µM*	-51*	18µM*	-33%	x
c1ccc(-c2nc(N3CCN(c4ccccc4)CC3)nc(-n3ccnc3)n2)cc1	-2%	16µM*	u	u	-4%	-18%
Cc1sc2ncn(CC(=O)N3CCN(c4ccc(F)cc4)CC3)c(=O)c2c1S(=O)(=O)N1CCCCC1	u	16µM*	x	16µM*	-13%	x
O=C(NCCN1CCOCC1)C1CC(=O)N(c2ccc(Cl)cc2)C1 (stereo not given)	8%	-21%	28	1%	-33%	0%
CC1c2cc3c(cc2CCN1C(=O)c1cccc(Cl)c1)OCCCO3 (stereo not given)	u	6.5µM*	20	7.3µM*	-27%	-2%
Cc1occc1C(=O)N(C)Cc1nc(-c2ccccc2)no1	1%	u	-11	u	9%	2%
O=[N+]([O-])c1ccccc1C1Nc2cccc3cccc(c23)N1	u	u	-66*	7.3µM*	-14%	-10%
COC(=O)C[C@H]1C[C@@H]2c3cc(NC(=O)Nc4ccc(F)cc4)ccc3O[C@@H]2[C@@H](CO)O1	-2%	-9%	13	-4%	-2%	x
O=C1CS(=O)(=O)C2(C(=O)N(Cc3ccccc3)c3ccccc32)N1c1ccccc1 (stereo not given)	25%	-11%	x	-10%	0%	x
SMILES	TGFb inhibitor	DT40 TDP1 no CPT	IL-1B inflam inh	DT40 TDP1 CPT	HepG2 viability	ASM inhibitor
CCOc1ccc(C(=O)C(CN2CCOCC2)c2ccccc2)cc1 (stereo not given)	u	3.3µM*	-95*	3.3µM*	-81%	3%
CCCCNC(=S)Nc1cccc(S(=O)(=O)NC2=NCCC2)c1	-8%	-7%	11	-11%	3.5µM*	1%
O=C(CSc1ncnc2nc[nH]c12)Nc1nnc(SCc2ccc(Cl)c(Cl)c2)s1	-29%	18µM*	19	-28%	-21%	-11%
CCCCNC(=O)CCC1N=C2c3ccccc3N=C(SCC(=O)NCCc3ccc(OC)c(OC)c3)N2C1=O (stereo not given)	-1%	0%	x	6%	-6%	x
Cc1noc(C)c1NC(=O)Nc1cccc2c1O[C@@H](CN(C)C(=O)Nc1ccc3c(c1)OCO3)[C@@H](C)CN([C@H](C)CO)C2=O	-28%	u	-21	u	1%	2%
CCC(C)(C)n1nnnc1C(c1ccc(F)cc1)N1CCC(C(N)=O)CC1 (stereo not given)	-4%	-26%	-3	-17%	1%	-4%
OC1CCC(Nc2ccn3nc(-c4cccc(Cl)c4)cc3n2)CC1 (stereo not given)	-17%	u	14	u	-30%	x
Cc1cc(NC(=O)COC(=O)C2CC(=O)N(c3ccc(Cl)cc3)C2)no1 (stereo not given)	3%	-13%	10	-15%	0%	-5%
C[C@H]1CN([C@@H](C)CO)S(=O)(=O)c2ccc(Br)cc2O[C@@H]1CN(C)Cc1ccccc1	u	21µM*	0	u	-122%	x
Cc1ccc(NC(=O)C2CCCN(c3ncnc4c3nc3n4CCCCC3)C2)nc1 (stereo not given)	0%	8.2µM*	25	13µM*	-2%	-1%
CCc1c(C)c2ccc(OCC(=O)NCC3CCC(C(=O)O)CC3)cc2oc1=O (stereo not given)	36%	1%	14	2%	-1%	4%
CCOC(=O)c1cc(C)nnc1C(=O)OCC	24%	-4%	-9	8%	7%	x

Assay outcomes: PubChem BioAssay, National Center for Advancing Translational Sciences (NCATS)
